Screening data from PubChem.
HCV inhibitor – inhibitors of hepatitis C virus infection. Potency, µM (titrated, usually from 41.8 µM), without a hit: top-dose activity change, negative = inhibition, usual class: inhibitors. Huh7.5.1 HCVcc-Cre infection, luciferase reporter, 44 h. 3.4% of 340,000 active; also: potency is read from the fitted curve at half-maximal effect
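Cells seeded at 1,000/well and cultured 4 h, then compounds added followed by HCVcc-Cre virus (~0.5 moi). After 44 h further culture, luciferase substrate was added, plates held 15 min at room temperature, and luminescence read for 15 sec.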
Giardia FBPA inh – inhibitors of Giardia lamblia fructose-1,6-bisphosphate aldolase; purified Giardia FBPA; Potency, µM (titrated, usually from 59.6 µM), for the others: at the top dose activity, negative = inhibition, hits mostly inhibitors; 0.71% of 290,000 active; AID 2451; also: potency is read from the fitted curve at half-maximal effect; nearly all actives have a fitted effect of over 55% in size
Target sequence (A8B2U2 whole entry, looked up): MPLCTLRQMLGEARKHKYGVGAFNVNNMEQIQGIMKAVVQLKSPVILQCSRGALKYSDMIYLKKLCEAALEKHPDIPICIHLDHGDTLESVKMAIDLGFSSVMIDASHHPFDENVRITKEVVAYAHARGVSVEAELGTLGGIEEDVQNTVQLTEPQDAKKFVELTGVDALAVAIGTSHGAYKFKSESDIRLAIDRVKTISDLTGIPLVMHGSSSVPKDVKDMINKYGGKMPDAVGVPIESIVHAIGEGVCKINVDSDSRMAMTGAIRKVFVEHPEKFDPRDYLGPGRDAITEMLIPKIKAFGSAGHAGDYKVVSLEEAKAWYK
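Giardia FBPA (40 nM reagent) was preincubated 10 min at RT with compound (up to 57.5 uM final), then substrate plus GAPDH/TPI/NAD/arsenate coupling system with diaphorase/resazurin was added; resorufin fluorescence (525/598 nm) was read after 20 min.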
HCMV inh – human cytomegalovirus inhibition; HFF cells, HCMV-luciferase reporter, 72 h; active compounds read low; activity change, negative = inhibition, % at 57.5 µM; 4.5% of 410,000 active; in the data active = activity change below about -60%; inconclusive = no clear call, values can overlap the other calls; inactive = above about -39%
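Screen run at 2 compound doses on HFFs infected with reporter HCMV, MOI 1 PFU/cell. Luciferase activity from cell lysates at 72 h post infection gave inhibition relative to buffer-only and Salinomycin wells.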
Vaccinia Venus – vaccinia inhibition (Venus reporter). 0.46% of 330,000 active. AID 720580. Vaccinia virus Venus reporter expression, fluorescence. Potency, µM (series often up to 36.5 µM), without a hit: top-dose activity change, negative = inhibition, actives largely listed as inhibitors; calls by dose curve; tested in A549 cells; also: potency is read from the fitted curve at half-maximal effect; nearly all actives have a fitted effect of over 30% in size
Vaccinia mCherry – vaccinia inhibition (mCherry reporter). 0.63% of 310,000 active. Potency, µM (titrated, usually from 36.5 µM), for inactives: at the top dose activity change, negative = inhibition, usual class: inhibitors. AID 720579. Vaccinia virus mCherry reporter infection, fluorescence; calls by dose curve; tested in A549 cells; also: potency is read from the fitted curve at half-maximal effect; nearly all actives have a fitted effect of over 35% in size
FMDV inh – blocks foot and mouth disease virus | AID 1159524 | 1.2% of 410,000 active | Potency, µM (series often up to 57.9 µM), inactives show at the highest dose activity change, negative = inhibition, most hits filed as inhibitors | FMDV antiviral cell-based qHTS; calls by dose curve; tested in HEK293T cells; also: read-out not given here; potency is read from the fitted curve at half-maximal effect; nearly all actives have a fitted effect of over 45% in size
The depositor's hits bear a star; i = inactive; ? = inconclusive; . = no result shown. Sampled rows, rich in hits. Any-hit rate of the full collection: about 7.5%. Unless noted, calls follow the shape of the dose curve; as a rule, active = well fitted curve in the direction sought with a large enough effect; inconclusive = small, poorly fitted or top-dose-only effect, or another doubt; inactive = no such curve, though single readings can be large; an effect the other way counts as inactive or inconclusive. % is scaled to controls: 0 for no effect and ±100 for the full control effect.

SMILES	HCV inhibitor	Giardia FBPA inh	HCMV inh	Vaccinia Venus	Vaccinia mCherry	FMDV inh
O=C1NC(=O)N(Cc2ccco2)C(=O)/C1=C\c1cccn1CCOc1ccc(Cl)cc1	-4%	3%	-34	22%	i	35µM*
COc1ccc(C(=O)N2CCCC(c3cc(C(=O)Nc4ccccc4)no3)C2)cc1 (stereo not given)	.	.	-73*	-9%	-3%	18%
COc1cc(C2C(C#N)=C(N)OC3=C2C(=O)CCC3)cc2c1OCO2 (stereo not given)	8%	-8%	?	-7%	-2%	-10%
CC(C)C(=O)Nc1cccc(COc2ccccc2CN(Cc2ccccc2)C(=O)OC(C)(C)C)c1	?	.	-35	-5%	-11%	?
O=C(CCSCc1cccc(Cl)c1)N1CCN(c2ccc(Cl)cc2)CC1	.	.	-63*	0%	-3%	-21%
COc1ccc(CCNC(=O)C2(C)CCC(=O)N2CCC(C)C)cc1OC (stereo not given)	-3%	-2%	-100*	-14%	-12%	-6%
O=C(Nc1ccc2c(c1)OCCO2)c1cccc(Cl)c1Cl	-21%	-1%	137	.	.	0%
Cc1cc(NNC(=O)c2cccc(C(F)(F)F)c2)nc2c1c(C)nn2C	4.5µM*	2%	?	.	.	?
Cc1ccc(C)c(NC(=O)C(Cc2ccccc2)N2Cc3ccccc3C2=O)c1 (stereo not given)	.	.	-90*	-6%	-15%	?
CCCCC[C@H](C)N1C[C@@H](COCc2ccccc2)Oc2cc(N3CC[C@H](N(C)C)C3)ccc2S1(=O)=O	.	.	?	1%	6%	-15%
CC(C(=O)NC1C=CS(=O)(=O)C1)N1C(=O)/C(=C/c2cccc(Cl)c2)SC1=S (stereo not given)	5%	.	-65*	.	.	2%
Cc1ccc(NC(=O)/C=C/c2ccc(S(=O)(=O)N3CCOCC3)cc2)cc1S(=O)(=O)N(C)C	?	.	-74*	?	?	35µM*
C=CCn1c(SCC(=O)Nc2cc(C)on2)nc2ccccc21	.	.	-10	-6%	i	-19%
O=C(CCS(=O)(=O)c1ccc(Br)cc1)N1CCN(c2ccc(F)cc2)CC1	1%	-2%	-65*	.	.	-21%
Nc1nonc1-n1nnc(C(=O)N/N=C/c2ccc(OCc3ccc(F)cc3)cc2)c1COc1ccccc1	?	4%	-73*	.	.	-13%
COc1ccc(CCNC(=O)CN2C(=O)NC(Cc3c[nH]c4ccccc34)C2=O)cc1 (stereo not given)	12%	-8%	13	-10%	i	-9%
CCCOc1ccc(C(=O)NNC(=S)NC(=O)c2ccccc2)cc1	?	?	-86*	?	?	?
COc1ccc(CCNC(=O)C(=O)NCCC2CCCCN2S(=O)(=O)c2cccs2)cc1 (stereo not given)	?	.	-30	-22%	?	32µM*
COc1ccc(Cl)cc1Nc1nc(N)c2ccccc2n1	14µM*	?	84	-26%	-14%	9%
Cc1ccccc1Oc1nc2c(C)cccn2c(=O)c1/C=C(\C#N)C(=O)NC1CCS(=O)(=O)C1 (stereo not given)	-22%	-8%	85	-9%	i	20µM*
Cc1ccc(NC(=O)c2ccccc2[N+](=O)[O-])cc1[N+](=O)[O-]	.	.	28	.	.	.
O=C(N/N=C/c1cc(Br)ccc1O)c1ccncc1	?	15%	0	-24%	?	18%
CC(Oc1ccc(Cl)cc1)C(=O)NCCN1C(=O)S/C(=C\c2cccnc2)C1=O (stereo not given)	?	4%	-71*	-10%	-29%	40µM*
CC(C)c1nnc(NC(=O)CC(C)c2ccccc2)s1 (stereo not given)	5%	0%	6	-10%	i	28%
CC1CCN(C2=NC(=O)/C(=C/c3cn(-c4ccccc4)nc3-c3cccc(S(=O)(=O)N(C)C)c3)S2)CC1	?	-9%	-62*	5%	-9%	-3%
SMILES	HCV inhibitor	Giardia FBPA inh	HCMV inh	Vaccinia Venus	Vaccinia mCherry	FMDV inh
Cc1ccc(C)c(N)c1	1%	.	10	-9%	-7%	-20%
CCCCCCNC(=O)CCc1c(C)nc2nc(-c3cc(OC)cc(OC)c3)nn2c1C	.	.	5	-17%	-25%	-17%
Oc1cc(-c2ccncc2)cc2cccnc12	.	.	-97*	.	.	-5%
Cc1cccc(C)c1NC(=O)NC1(C(=O)NCCN2CCOCC2)CCCCC1	9%	2%	-27	-5%	-4%	-11%
O=C(NCc1ccccc1)C1c2ccccc2OCC(=O)N1CCc1c[nH]c2ccccc12 (stereo not given)	.	.	28	11%	31%	-16%
CCS(=O)(=O)N1CC(=O)N(c2ccc(C)c(C)c2)C(C)(C(=O)NC2CCCCC2)C1 (stereo not given)	.	.	0	-14%	-17%	-4%
Nc1c(N(CCO)C(=O)COc2ccc(Cl)cc2)c(=O)[nH]c(=O)n1Cc1ccccc1	2%	-1%	?	.	.	-15%
Cc1cccc(NC(=O)CNC(=O)Cn2ncc(Cl)c(Cl)c2=O)c1C	0.71µM*	.	.	-4%	i	22µM*
Cc1ccc(OC2=NS(=O)(=O)c3ccccc32)cc1	6%	3%	-21	.	.	8%
O=C(c1ccc2c(c1)OCO2)N(Cc1cccs1)C1(C(=O)NC2CCCCC2)CCCCC1	?	8%	?	?	16µM*	?
CC1CCN(CC(=O)c2ccccc2Cl)CC1	22%	2%	-3	-11%	-8%	1%
NS(=O)(=O)c1ccc(CCNc2ncnc3c2c(-c2ccccc2)cn3-c2ccc(F)cc2)cc1	11µM*	-4%	-12	?	.	16µM*
O=c1c(Cl)c(Cl)cnn1Cc1nnc(-c2ccccc2Br)o1	?	-5%	-99*	?	?	?
CC(=O)c1ccc(NC(=S)N2CCCC(C(F)(F)F)C2)cc1 (stereo not given)	20%	1%	-8	-3%	-1%	20%
COc1ccc(OC)c(NC(=O)c2cnc3n(c2=O)CCS3)c1	6%	-8%	-4	?	?	4%
Cc1ccc(-n2ncc3c2CCCC3NC(=O)c2ocnc2C)cc1C (stereo not given)	?	-4%	-89*	-29%	-8%	?
Cc1ccc(C)c(OCC(=O)N(Cc2ccccc2)c2c(N)n(Cc3ccccc3)c(=O)[nH]c2=O)c1	?	.	-11	?	28µM*	-25%
COc1ccc(Cn2ccnc2SCC(=O)Nc2ccc(C)cc2C)cc1	.	.	-15	-11%	i	11%
Cc1[nH]c2ccccc2c1SCc1n[nH]c(=S)n1C	-23%	-11%	-78*	.	.	-22%
CSCCC1NC(=O)C(C(C)=NNC(N)=O)=C1O (stereo not given)	21%	.	17	-1%	-10%	-17%
COc1cc(OC)c(NC(=O)c2oc3ccc4c(c3c2C)C(=O)CC(C)(C)O4)cc1Cl	.	.	-2	-13%	-15%	2%
COc1cccc(/C=C2\SC(=S)N(CCCC(=O)N3CCCCC3)C2=O)c1	13µM*	-1%	-20	.	.	-15%
